Laboratory results reported in ChEMBL document CHEMBL1961873, “Compounds: GSK PKIS; Assays: Nanosyn kinase panel” (2012).
“And” between values parts separate entries of the source, which are not always exact repeats. Equal values may be shown once.

What was measured:
[1] = target: Tyrosine-protein kinase Fyn (Homo sapiens) (UniProt P06241); conditions: at 1 µM
[2] = target: Tyrosine-protein kinase HCK (Homo sapiens) (UniProt P08631); conditions: at 0.1 µM
[3] = target: Tyrosine-protein kinase HCK (Homo sapiens) (UniProt P08631); conditions: at 1 µM
[4] = target: Insulin-like growth factor 1 receptor (Homo sapiens) (UniProt P08069); conditions: at 0.1 µM
Chain of Insulin-like growth factor 1 receptor (Homo sapiens) (P08069 31-736 limits assumed): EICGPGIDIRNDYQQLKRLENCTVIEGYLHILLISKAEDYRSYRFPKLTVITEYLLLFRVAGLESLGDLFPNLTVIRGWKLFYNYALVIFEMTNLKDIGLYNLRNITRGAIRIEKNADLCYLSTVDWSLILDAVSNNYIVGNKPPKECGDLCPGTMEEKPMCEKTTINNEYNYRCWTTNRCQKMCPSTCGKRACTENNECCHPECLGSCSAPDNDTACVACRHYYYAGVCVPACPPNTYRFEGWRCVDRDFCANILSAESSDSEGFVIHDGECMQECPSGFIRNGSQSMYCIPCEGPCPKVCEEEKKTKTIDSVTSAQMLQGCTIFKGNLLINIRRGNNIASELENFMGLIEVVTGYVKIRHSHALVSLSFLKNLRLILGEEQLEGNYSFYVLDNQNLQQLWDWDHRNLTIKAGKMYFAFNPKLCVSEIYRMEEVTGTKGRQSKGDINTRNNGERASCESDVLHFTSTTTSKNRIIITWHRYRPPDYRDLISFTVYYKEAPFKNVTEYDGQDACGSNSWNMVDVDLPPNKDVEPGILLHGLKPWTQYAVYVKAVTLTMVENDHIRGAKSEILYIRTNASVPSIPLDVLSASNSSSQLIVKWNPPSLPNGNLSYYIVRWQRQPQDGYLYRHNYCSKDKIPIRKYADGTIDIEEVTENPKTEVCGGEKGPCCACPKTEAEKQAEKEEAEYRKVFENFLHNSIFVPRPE
Chain of Insulin-like growth factor 1 receptor (Homo sapiens) (P08069 741-1367 limits assumed): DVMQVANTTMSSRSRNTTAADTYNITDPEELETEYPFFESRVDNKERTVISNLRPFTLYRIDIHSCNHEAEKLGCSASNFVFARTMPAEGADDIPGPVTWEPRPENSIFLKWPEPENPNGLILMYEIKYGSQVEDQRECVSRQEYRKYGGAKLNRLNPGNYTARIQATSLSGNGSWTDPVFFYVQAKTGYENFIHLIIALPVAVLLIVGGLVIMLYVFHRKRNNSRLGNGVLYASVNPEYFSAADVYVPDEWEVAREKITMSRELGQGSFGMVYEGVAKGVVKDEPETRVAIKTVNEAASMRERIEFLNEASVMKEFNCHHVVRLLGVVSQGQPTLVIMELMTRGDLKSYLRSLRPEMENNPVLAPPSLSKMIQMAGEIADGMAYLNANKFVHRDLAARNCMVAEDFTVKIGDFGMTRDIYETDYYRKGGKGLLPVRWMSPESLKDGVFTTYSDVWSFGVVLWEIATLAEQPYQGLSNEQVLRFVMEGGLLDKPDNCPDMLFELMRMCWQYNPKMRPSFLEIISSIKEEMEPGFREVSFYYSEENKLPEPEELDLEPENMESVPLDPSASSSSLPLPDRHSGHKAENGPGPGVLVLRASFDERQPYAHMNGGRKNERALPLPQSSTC

[5] = target: Insulin-like growth factor 1 receptor (Homo sapiens) (UniProt P08069); conditions: at 1 µM
[6] = target: Insulin receptor (Homo sapiens) (UniProt P06213); conditions: at 0.1 µM
Chain of Insulin receptor (Homo sapiens) (P06213 28-758 limits assumed): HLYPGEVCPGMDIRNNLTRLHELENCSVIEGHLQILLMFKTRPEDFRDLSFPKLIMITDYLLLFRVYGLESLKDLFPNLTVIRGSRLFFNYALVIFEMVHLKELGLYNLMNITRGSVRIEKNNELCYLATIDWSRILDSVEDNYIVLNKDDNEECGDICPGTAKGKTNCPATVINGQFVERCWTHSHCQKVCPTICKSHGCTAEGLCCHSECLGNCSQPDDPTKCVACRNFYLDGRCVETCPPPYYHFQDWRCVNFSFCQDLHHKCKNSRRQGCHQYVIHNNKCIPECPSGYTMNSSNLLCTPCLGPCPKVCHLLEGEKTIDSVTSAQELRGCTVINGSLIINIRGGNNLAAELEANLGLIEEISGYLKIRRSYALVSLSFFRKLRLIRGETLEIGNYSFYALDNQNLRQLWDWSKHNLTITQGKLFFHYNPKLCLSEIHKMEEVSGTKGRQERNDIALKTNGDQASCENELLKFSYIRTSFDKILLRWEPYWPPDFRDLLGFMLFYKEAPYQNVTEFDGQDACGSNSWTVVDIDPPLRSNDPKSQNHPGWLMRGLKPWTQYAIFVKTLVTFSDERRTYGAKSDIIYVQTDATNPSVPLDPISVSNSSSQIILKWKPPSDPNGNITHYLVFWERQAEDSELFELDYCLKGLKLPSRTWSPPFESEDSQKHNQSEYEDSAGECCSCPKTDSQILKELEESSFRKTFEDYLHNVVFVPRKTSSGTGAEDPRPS
Chain of Insulin receptor (Homo sapiens) (P06213 763-1382 limits assumed): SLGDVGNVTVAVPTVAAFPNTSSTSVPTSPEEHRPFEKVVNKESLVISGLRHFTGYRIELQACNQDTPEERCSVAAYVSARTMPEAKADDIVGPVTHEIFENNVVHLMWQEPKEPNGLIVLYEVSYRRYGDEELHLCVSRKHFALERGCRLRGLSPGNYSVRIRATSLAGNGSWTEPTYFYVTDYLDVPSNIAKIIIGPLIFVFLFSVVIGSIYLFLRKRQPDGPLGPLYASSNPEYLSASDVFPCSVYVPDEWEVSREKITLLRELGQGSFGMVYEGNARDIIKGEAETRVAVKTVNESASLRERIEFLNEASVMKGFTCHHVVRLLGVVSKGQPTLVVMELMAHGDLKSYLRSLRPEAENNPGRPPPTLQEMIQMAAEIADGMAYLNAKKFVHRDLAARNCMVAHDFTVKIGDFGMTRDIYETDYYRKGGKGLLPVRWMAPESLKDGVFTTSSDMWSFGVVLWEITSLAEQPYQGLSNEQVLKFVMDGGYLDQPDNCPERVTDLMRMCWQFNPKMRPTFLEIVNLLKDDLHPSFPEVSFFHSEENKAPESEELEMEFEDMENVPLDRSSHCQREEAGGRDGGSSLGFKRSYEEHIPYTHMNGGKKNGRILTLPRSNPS

[7] = target: Insulin receptor (Homo sapiens) (UniProt P06213); conditions: at 1 µM
[8] = target: Insulin receptor-related protein (Homo sapiens) (UniProt P14616); conditions: at 0.1 µM
Chain of Insulin receptor-related protein (Homo sapiens) (P14616 27-742 limits assumed): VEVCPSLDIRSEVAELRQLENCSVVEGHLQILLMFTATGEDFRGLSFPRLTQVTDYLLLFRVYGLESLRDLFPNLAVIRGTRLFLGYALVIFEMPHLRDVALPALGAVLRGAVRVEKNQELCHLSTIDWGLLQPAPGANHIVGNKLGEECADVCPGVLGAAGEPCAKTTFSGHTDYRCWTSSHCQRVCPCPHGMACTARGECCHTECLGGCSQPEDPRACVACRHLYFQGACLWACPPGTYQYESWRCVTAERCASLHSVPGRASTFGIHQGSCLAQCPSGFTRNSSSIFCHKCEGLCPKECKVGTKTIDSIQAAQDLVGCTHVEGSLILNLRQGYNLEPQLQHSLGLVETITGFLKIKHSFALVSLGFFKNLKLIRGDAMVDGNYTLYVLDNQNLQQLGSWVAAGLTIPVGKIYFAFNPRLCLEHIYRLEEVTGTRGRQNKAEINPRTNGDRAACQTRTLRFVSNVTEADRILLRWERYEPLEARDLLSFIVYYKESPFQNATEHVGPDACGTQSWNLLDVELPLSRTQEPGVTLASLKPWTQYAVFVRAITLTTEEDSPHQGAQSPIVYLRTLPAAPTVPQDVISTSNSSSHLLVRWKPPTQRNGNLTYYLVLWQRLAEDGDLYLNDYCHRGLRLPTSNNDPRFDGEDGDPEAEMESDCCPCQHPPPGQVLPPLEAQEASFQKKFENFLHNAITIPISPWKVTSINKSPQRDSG
Chain of Insulin receptor-related protein (Homo sapiens) (P14616 747-1297 limits assumed): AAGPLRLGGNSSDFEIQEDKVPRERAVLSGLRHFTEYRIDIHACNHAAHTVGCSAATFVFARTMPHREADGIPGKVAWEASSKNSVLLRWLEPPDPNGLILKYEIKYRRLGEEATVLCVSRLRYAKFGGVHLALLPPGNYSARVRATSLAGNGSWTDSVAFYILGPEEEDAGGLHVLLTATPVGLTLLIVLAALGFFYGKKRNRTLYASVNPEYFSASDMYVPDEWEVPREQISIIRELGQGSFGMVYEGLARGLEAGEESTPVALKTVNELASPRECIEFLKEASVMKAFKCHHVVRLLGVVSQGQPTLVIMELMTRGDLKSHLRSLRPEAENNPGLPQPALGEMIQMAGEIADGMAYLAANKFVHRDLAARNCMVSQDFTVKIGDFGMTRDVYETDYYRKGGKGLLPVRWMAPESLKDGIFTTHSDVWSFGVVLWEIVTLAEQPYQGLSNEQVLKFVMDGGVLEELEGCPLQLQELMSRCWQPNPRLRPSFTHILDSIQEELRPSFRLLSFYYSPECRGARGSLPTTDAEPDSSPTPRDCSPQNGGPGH

[9] = target: Insulin receptor-related protein (Homo sapiens) (UniProt P14616); conditions: at 1 µM
[10] = target: T1, Tyrosine-protein kinase ITK/TSK (Homo sapiens) (UniProt Q08881); conditions: at 0.1 µM;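 further: mean percent inhibition of ITK from the GSK PKIS screen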
T1 sequence (whole entry): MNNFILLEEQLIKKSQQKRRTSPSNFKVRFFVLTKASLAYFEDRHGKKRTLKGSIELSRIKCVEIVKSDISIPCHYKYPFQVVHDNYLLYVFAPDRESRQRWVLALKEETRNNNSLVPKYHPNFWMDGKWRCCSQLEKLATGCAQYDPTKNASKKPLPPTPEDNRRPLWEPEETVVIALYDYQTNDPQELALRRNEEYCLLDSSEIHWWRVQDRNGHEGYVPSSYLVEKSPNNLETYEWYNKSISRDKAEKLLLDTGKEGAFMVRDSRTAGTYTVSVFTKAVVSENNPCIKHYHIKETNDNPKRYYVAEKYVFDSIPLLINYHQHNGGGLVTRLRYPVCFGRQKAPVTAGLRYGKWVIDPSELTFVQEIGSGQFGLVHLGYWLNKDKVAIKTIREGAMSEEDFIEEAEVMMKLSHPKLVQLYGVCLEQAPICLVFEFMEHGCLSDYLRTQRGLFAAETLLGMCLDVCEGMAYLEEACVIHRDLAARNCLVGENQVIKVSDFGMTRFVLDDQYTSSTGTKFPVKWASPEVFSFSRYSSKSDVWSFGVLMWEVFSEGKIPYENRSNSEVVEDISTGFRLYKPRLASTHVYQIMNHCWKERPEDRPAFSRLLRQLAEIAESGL

Chain of Tyrosine-protein kinase Fyn (Homo sapiens) (P06241 2-537 limits assumed): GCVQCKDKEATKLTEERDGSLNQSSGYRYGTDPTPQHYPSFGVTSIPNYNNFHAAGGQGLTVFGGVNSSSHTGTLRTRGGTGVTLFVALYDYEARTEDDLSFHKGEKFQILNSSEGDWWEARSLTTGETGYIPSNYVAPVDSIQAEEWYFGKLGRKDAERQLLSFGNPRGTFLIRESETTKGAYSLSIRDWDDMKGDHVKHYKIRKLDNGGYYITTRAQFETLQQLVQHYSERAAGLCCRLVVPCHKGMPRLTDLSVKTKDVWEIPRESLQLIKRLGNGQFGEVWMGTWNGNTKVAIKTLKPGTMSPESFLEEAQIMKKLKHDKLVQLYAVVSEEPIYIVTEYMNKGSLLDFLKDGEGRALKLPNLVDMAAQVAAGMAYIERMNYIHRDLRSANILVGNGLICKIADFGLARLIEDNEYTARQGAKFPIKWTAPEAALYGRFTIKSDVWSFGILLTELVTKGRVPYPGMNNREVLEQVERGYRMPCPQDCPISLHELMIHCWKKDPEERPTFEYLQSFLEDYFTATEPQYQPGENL
Chain of Tyrosine-protein kinase HCK (Homo sapiens) (P08631 2-526 limits assumed): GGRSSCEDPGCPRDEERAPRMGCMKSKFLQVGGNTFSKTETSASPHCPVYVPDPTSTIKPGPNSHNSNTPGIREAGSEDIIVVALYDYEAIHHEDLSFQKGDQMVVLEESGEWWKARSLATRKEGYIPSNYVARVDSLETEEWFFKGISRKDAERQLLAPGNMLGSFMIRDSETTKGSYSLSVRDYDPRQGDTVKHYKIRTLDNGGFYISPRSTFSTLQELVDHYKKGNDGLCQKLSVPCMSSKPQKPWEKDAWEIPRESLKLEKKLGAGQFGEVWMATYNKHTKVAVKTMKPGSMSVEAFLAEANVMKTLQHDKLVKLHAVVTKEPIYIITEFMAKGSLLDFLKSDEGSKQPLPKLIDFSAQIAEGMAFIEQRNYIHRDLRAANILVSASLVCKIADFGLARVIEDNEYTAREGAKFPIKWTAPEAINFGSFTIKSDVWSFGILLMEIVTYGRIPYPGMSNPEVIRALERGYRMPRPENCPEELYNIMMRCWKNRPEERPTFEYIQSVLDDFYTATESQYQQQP

Row | SMILES | inhibition [1] | inhibition [2] | inhibition [3] | inhibition [4] | inhibition [5] | inhibition [6] | inhibition [7] | inhibition [8] | inhibition [9] | inhibition [10]
1 | CN1CCC(C(=O)Nc2n[nH]c3nc(-c4ccc(O)cc4)c(Br)cc23)CC1 | 2.18% and 4.52% | 3.06% and 2.78% | 6.08% and 4.64% | -4.96% and 3.55% | -5.49% and 3.41% | 5.36% and 4.34% | 4.73% and 6.55% | 2.54% and -0.17% | 2.5% and 1.64% | -2.09% and 0.57%
2 | O=C(O[C@H]1CN[C@H](C#Cc2cc3ncnc(Nc4ccc5c(ccn5Cc5cc(F)ccc5F)c4)c3s2)C1)N1CCOCC1 | 0.77% | 4.89% | 8.93% | 2.56% | 2.8% | 6.64% | 2.68% | 1.67% | 2.01% | 1.67%
3 | NS(=O)(=O)c1ccc(N/N=C2\C(=O)Nc3cccc(CCc4ccncc4)c32)cc1 | 4.54% | 2.52% | 6.49% | 1.21% | 1.06% | 4.32% | 5.06% | -0.57% | 0.48% | 0.79%
4 | COc1cccc(-n2ncc3c(N/N=C/c4ccc(C(=O)NCCN(C)C)cc4)ncnc32)c1 | 84.5% | 23.1% | 68.8% | 3.78% | 4.69% | 0.94% | 1.97% | 5.09% | 1.31% | 2.07%
5 | NC(=O)c1ccc2c(-c3ccnc(NCCCO)n3)c(-c3ccc(F)cc3)nn2c1 | 5.23% | 7.1% | 15.6% | 3.95% | 6.12% | 10.3% | 6.62% | 4.18% | 4.01% | 1.32%
6 | CN(C)CCNC(=O)Nc1ccc(N(C)c2ccnc(Nc3ccc(CS(C)(=O)=O)cc3)n2)cc1 | 3.44% | 6.05% | 12.3% | 5.44% | 8.75% | 3.47% | 5.6% | 2.48% | 3.81% | 1.62%
7 | CS(=O)(=O)Nc1ccc(-c2ccc3c(NC(=O)C4CC4)n[nH]c3c2)cc1 | 2.5% | 5.35% | 8.62% | 7.15% | 5.41% | 4.13% | 5.66% | 3.14% | 2.41% | 1.56%
8 | CCn1c(-c2nonc2N)nc2cncc(C(=O)NCCNC)c21 | 2% | 4.96% | 6.37% | 1.12% | 5.76% | 5.87% | 15.3% | 3.26% | 5.53% | -0.27%
